Cell proliferation data for 39 compounds are collected here from the supplement of paper PMC13172266.

Counter-ions that a name gives are not always drawn.

The assay deals with U2932 TK216-resistant clone 2. The assay is described as follows: cell proliferation relative to vehicle (% of vehicle); higher = less growth inhibition. Particulars: 50 nM; 72 h. An outline of the steps:
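A library of 348 targeted inhibitors was screened against the ABC-DLBCL cell line U2932, using parental cells and two clones made resistant to an ETS-targeting agent through repeated exposure over almost a year. The cells were cultured at 37°C and 5% CO2 in medium containing 10% FBS and treated at 500 nM or 50 nM for 72 h, after which MTT was added for 4 h, stopped with 25% SDS, and absorbance was read on a Cytation 3. Proliferation is given as the percentage of proliferating cells relative to the vehicle, DMSO.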
`O=C(NCc1ccncc1)C12CC3CC(C1)CC(c1ccc(Cl)cc1)(C3)C2`: the cell proliferation worked out at 105. Under `Cc1csc(-c2nnc(Nc3ccc(Oc4ncccc4-c4ccnc(N)n4)cc3)c3ccccc23)c1` stands 88. In turn, `CCS(=O)(=O)N1CC(CC#N)(n2cc(-c3ncnc4[nH]ccc34)cn2)C1` returned a cell proliferation of 107.

In turn, `COc1ccc(-c2ccc3c(N4CCOC[C@@H]4C)nc(N4CCOC[C@@H]4C)nc3n2)cc1CO` registered a cell proliferation of 72.7.

For `CCOc1ccc(Cc2cc([C@@H]3O[C@H](CO)[C@@H](O)[C@H](O)[C@H]3O)ccc2Cl)cc1` [Dapagliflozin], the cell proliferation was found to be 103.

In the case of `CC(=O)O[C@@]12CO[C@@H]1C[C@H](O)[C@@]1(C)C(=O)[C@H](O)C3=C(C)[C@@H](OC(=O)[C@H](O)[C@@H](NC(=O)OC(C)(C)C)c4ccccc4)C[C@@](O)([C@@H](OC(=O)c4ccccc4)[C@H]21)C3(C)C` [Docetaxel], the cell proliferation was found to be 8.81. Under `O=C(Nc1cccc(Nc2ncc(Br)c(NCCc3cnc[nH]3)n2)c1)N1CCCC1` stands 95.7. Then `Nc1ccccc1NC(=O)c1ccc(CNC(=O)OCc2cccnc2)cc1` [Entinostat (MS-275)], with 104.

`CC1(C)CCC(CN2CCN(c3ccc(C(=O)NS(=O)(=O)c4ccc(NCC5CCOCC5)c([N+](=O)[O-])c4)c(Oc4cnc5[nH]ccc5c4)c3)CC2)=C(c2ccc(Cl)cc2)C1` came in with a cell proliferation of 74.5. Consider `O=C(O)C(Cc1c[nH]c2ccccc12)N1C(=O)c2ccccc2C1=O` (centres undefined), for which the cell proliferation is 97.2.

`Cc1cnc(-c2ccccc2C(C)C)nc1NCc1ccc(-n2ccnn2)cc1` yielded a cell proliferation of 108. Then `CCc1ccc(/C=C2/SC(=S)NC2=O)cc1`, with 105; and `O=C(Cc1ccc(-c2ccc(OCCN3CCOCC3)cc2)cn1)NCc1ccccc1`, with 14.1; and `C/C(=C\C(=O)Nc1ccccc1C(=O)O)c1ccc2ccccc2c1`, with 82.5. For the compound `CN1CCC(CNc2ccc3ncc(-c4cccc(OC(F)(F)F)c4)n3n2)CC1` [SGI-1776 free base], the cell proliferation worked out at 103.

On to `Cc1cn([C@H]2O[C@@H](CO)[C@H](O)[C@H]2F)c(=O)[nH]c1=O` [Clevudine], for which the cell proliferation is 100. Under `CNC(=O)c1cccc(-c2ccc3c(N4CCOC[C@@H]4C)nc(N4CCOC[C@@H]4C)nc3n2)c1` stands 102; under `CCCCCCCCc1ccc(CCC(N)(CO)CO)cc1` [Fingolimod (FTY720) HCl], 99.3. Then `COC1=CC(c2cc3ccccc3[nH]2)=N/C1=C\c1[nH]c(C)cc1C` [Obatoclax Mesylate (GX15-070)], with 94.8; and `O=c1[nH]nc(Sc2ncc([N+](=O)[O-])s2)n1-c1ccc2c(c1)OCCO2`, with 98.1; and `CN(NC(=O)CC(=O)NN(C)C(=S)c1ccccc1)C(=S)c1ccccc1` [Elesclomol (STA-4783)], with 0.164.

For `C[C@@H]1CN(CC(=O)Nc2ccc3c(c2)Cc2cccc(-c4cc(=O)cc(N5CCOCC5)o4)c2S3)C[C@H](C)O1`, the cell proliferation was found to be 102. Under `Nc1nc(F)nc2c1ncn2[C@@H]1O[C@H](COP(=O)(O)O)[C@@H](O)[C@@H]1O` [Fludarabine Phosphate] stands 98.2; under `CC/C(=C(\c1ccccc1)c1ccc(OCCN(C)C)cc1)c1ccccc1` [Tamoxifen Citrate], 98.9. As to `O=C(O)CC[C@H]1CC[C@@](c2cc(F)ccc2F)(S(=O)(=O)c2ccc(Cl)cc2)CC1`, the cell proliferation was found to be 102. Under `CCn1c2ccccc2c2cc(Nc3ccnc(NCCCN4CCOCC4)n3)ccc21` stands 85.4. Under `O=C(/C=C\n1cnc(-c2cc(C(F)(F)F)cc(C(F)(F)F)c2)n1)NNc1cnccn1` stands 87.7; under `CCN(CC)CCNC(=O)c1c(C)[nH]c(/C=C2\C(=O)Nc3ccc(F)cc32)c1C` [Sunitinib Malate], 107. Under `N#Cc1c(Oc2ccc(F)c(NC(=O)Cc3cccc(C(F)(F)F)c3)c2)ccc2nc(NC(=O)C3CC3)sc12` stands 104; under `Cc1nc(C(=O)NCC(=O)O)c(O)c2ccc(Oc3ccccc3)cc12`, 102.

With `C[C@H]1c2cccc(O)c2C(=O)C2=C(O)[C@]3(O)C(=O)C(C(N)=O)=C(O)[C@@H](N(C)C)[C@@H]3[C@@H](O)[C@@H]21` [Doxycycline Hyclate], the cell proliferation was determined as 104. In turn, `CS(=O)(=O)c1ccc(C(=O)Nc2ccc(Cl)c(-c3ccccn3)c2)c(Cl)c1` [Vismodegib (GDC-0449)] returned a cell proliferation of 106. Under `NC(=O)c1ncn([C@@H]2O[C@H](CO)[C@@H](O)[C@H]2O)c1N` [Acadesine] stands 88.9.

The compound `O=C(O)CCNc1cc(N2CCc3ccccc3CC2)nc(-c2ccccn2)n1` had a cell proliferation of 103. Under `Oc1cccc(-c2nc(N3CCOCC3)c3oc4ncccc4c3n2)c1` stands 97.4; under `C#Cc1cccc(Nc2ncnc3cc(OC)c(OCCCCCCC(=O)NO)cc23)c1`, 93.7.

Turning to `CC1(C)CCC(c2ccc(Cl)cc2)=C(CN2CCN(c3ccc(C(=O)NS(=O)(=O)c4ccc(N[C@H](CCN5CCOCC5)CSc5ccccc5)c(S(=O)(=O)C(F)(F)F)c4)cc3)CC2)C1` [ABT-263 (Navitoclax)], the cell proliferation was determined as 100. Under `COc1ccc(-c2ccc3c(N4CCOCC4)nc(N4C[C@@H](C)O[C@@H](C)C4)nc3n2)cc1CO` stands 95.3. As to `CCN(CC)CCCC(C)Nc1ccnc2cc(Cl)ccc12` (centres undefined) [Chloroquine Phosphate], the cell proliferation came to 98.7.
